Source: PubChem BioAssay (National Center for Advancing Translational Sciences (NCATS))
PINK1 modulator: A Quantitative High throughput Screen to Identify Chemical Modulators of PINK1 Expression; PINK1 immunofluorescence, high-content cytometry, 24 h; Potency, µM (doses to about 76.6 µM), for the others: at the highest dose activation (PINK1 increase), usual class: activators; 410,000 compounds, 0.2% hits; active = well fitted activation curve with a large enough effect; inconclusive = small, poorly fitted or top-dose-only effect; cell line not stated here; note: % of control where 0% means no effect; nearly all actives have a fitted effect of over 65% in size
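Stable cell line, 250 cells/well, 12 h attachment; compounds pinned at 5 concentrations, 24 h; CCCP control. Fixed with nuclear dye, primary antibodies 12 h at 10 degrees C, secondary plus cell stain; laser-scanning cytometer read.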
ALOX12 inh: Primary qHTS assay for inhibitors of human arachidonate 12S-lipoxygenase (ALOX12): Round 2; Polyunsaturated fatty acid lipoxygenase ALOX12 (Homo sapiens), P18054; purified 12hLO, xylenol orange hydroperoxide absorbance; Potency, µM (series often up to 108 µM), without a hit: at the highest dose activity change, negative = inhibition, actives largely listed as inhibitors; 580,000 compounds, 1.1% hits; AID 1671190, 2021; note: % is set by controls: 0 for no effect and ±100 for the full control effect
Target sequence (P18054 whole entry, looked up): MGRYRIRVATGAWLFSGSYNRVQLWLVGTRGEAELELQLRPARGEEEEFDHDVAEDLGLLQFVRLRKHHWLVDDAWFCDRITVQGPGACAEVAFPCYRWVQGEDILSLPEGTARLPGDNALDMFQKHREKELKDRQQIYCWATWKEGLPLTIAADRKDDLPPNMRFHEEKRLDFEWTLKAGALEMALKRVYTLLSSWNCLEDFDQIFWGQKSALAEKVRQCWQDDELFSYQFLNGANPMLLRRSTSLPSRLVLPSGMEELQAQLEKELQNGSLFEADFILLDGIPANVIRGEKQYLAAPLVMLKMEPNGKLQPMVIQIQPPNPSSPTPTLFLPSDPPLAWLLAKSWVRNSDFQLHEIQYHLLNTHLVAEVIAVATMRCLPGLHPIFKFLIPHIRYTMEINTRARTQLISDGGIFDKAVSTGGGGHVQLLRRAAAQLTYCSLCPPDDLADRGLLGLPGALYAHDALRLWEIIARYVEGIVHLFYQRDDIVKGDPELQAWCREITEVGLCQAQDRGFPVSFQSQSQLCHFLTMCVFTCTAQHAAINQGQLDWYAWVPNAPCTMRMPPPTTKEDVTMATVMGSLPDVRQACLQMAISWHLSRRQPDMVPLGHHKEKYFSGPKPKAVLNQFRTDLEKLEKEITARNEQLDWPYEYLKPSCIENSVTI
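Hydroperoxide product was detected by ferrous iron/xylenol orange as the 573 to 405 nm absorbance ratio. Arachidonic acid at 40 uM (final) was turned over for 30 min at room temperature by 150 nM human 12hLO, pH 7.0 Hepes buffer, after 15 min compound preincubation.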
KB-V1 cytotox: qHTS assay for MDR1-selective chemotherapeutics: Primary screen using the drug-selected MDR subline cells KB-V1; KB-V1 MDR cells viability, CellTiter-Glo, 72 h; Potency, µM (doses to about 46.1 µM), actives largely listed as cytotoxic; 400,000 compounds, 3.4% hits; AID 1347076, 2019; note: % is set by controls: 0 for no effect and ±100 for the full control effect; nearly all actives have a fitted effect of over 60% in size
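Cytotoxicity toward P-gp-expressing KB-V1 cells was determined as loss of CellTiter-Glo luminescence after 72 h at 37 degrees C. Compounds were tested in quantitative HTS format across a concentration range, with curves fitted to normalized data.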
MCF10A rerep: A quantitative high throughput screen for small molecules that induce DNA re-replication in MCF 10a normal breast cells. Potency, µM (doses to about 46.1 µM), for inactives: top-dose activity, positive = re-replication, hits mostly activators. AID 624296, 2012. MCF 10A DNA re-replication, Hoechst nuclear intensity, 48 h. 350,000 compounds, 2.9% hits; note: % of control where 0% means no effect; nearly all actives have a fitted effect of over 50% in size
SW480 rerep: A quantitative high throughput screen for small molecules that induce DNA re-replication in SW480 colon adenocarcinoma cells | 340,000 compounds, 1.8% hits | SW480 DNA re-replication, Hoechst DNA content imaging, 48 h | Potency, µM (titrated, usually from 46.1 µM), for inactives: at the highest dose re-replication activation, most hits filed as activators; note: % of control where 0% means no effect; nearly all actives have a fitted effect of over 55% in size
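Per well, 250 cells were exposed to pinned compound for 48 hr. Nuclear DNA was visualised with Hoechst (40 min, 37 C) and total object intensity recorded by fluorescence scanning.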
KB-3-1 cytotox: qHTS assay for MDR1-selective chemotherapeutics: Primary screen using the parental adenocarcinoma cell KB-3-1. 400,000 compounds, 1.4% hits. Potency, µM (series often up to 46.1 µM), most hits filed as cytotoxic. AID 1347075, 2019. KB-3-1 viability, CellTiter-Glo ATP luminescence, 72 h; note: % is set by controls: 0 for no effect and ±100 for the full control effect; nearly all actives have a fitted effect of over 60% in size
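KB-3-1 cells, DMEM (no phenol red) + 10% FBS; compound by pin transfer, 72 h, 37 °C. Readout: CellTiter-Glo luminescence after 10 min. Data normalized, curve-fitted.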
* hit, by the source's call; i = inactive; u = inconclusive; x = no result shown; [ ] = dose if it differs, or a comment. Most compounds without a hit are left out; they make up all but 5.8% or so of the library. Unless noted, calls come from the whole dose curve; as a rule, active = well fitted curve in the direction sought with a large enough effect; inconclusive = small, poorly fitted or top-dose-only effect, or another doubt; inactive = no such curve, though single readings can be large; an effect the other way counts as inactive or inconclusive. Potency is the fitted concentration of half-maximal effect.

SMILES	PINK1 modulator	ALOX12 inh	KB-V1 cytotox	MCF10A rerep	SW480 rerep	KB-3-1 cytotox
CC(C)(C)c1ccc(C(=O)Nc2ccc(C(O)[C@H]3COCC(=O)N3Cc3ccccc3)cc2)cc1 (some centres undefined)	x	23%	x	x	x	x
CC1(C)CSC(C)(C)C(=O)N1	0%	-2%	u	-2%	0%	i
CCOC(=O)Nc1cccc(C#N)c1	x	3%	x	x	x	x
Cc1cc(=O)oc2cc(NC(=O)Cc3ccccc3Cl)ccc12	x	-14%	x	x	x	x
CC(C)C(NC(=O)c1ccc(Cl)cc1)C(=O)NC1=NCCS1 (centres undefined)	0%	u	21µM*	4%	-7%	i
COc1cc(C(=O)Nc2ccccc2N2CCCCC2)cc(OC)c1OC	2%	0%	i	20%	2%	i
O=C(NC1CCN(c2cc(-c3ccccc3)[nH]n2)CC1)c1cnccn1	x	51%	x	x	x	x
Clc1ccc(C[n+]2csc3ccccc32)cc1	12%	u	23µM*	-1%	-706%	i
Cc1ccc(C(=O)C2CCN(CC(=O)Nc3ccc4c(c3)OCCO4)CC2)cc1	5%[38.3 µM]	-8%	12µM*	25%	1%	i
Cc1cc(C(=O)NC2CCCc3c2cnn3-c2cccc(C)c2C)no1 (centres undefined)	3%	0%	u	24%	0%	1.8µM*
O=C(CSc1nc(-c2ccccc2)cc(=O)[nH]1)Nc1ccc(Cl)c(C(F)(F)F)c1	x	0%	x	x	x	x
CC(Sc1ccccc1Cl)C(=O)O (centres undefined)	x	-33%	x	x	x	x
O=C(CCc1nc(CSc2n[nH]c(-c3cccc(F)c3)n2)no1)Nc1cccc2ccccc12	x	-15%	x	x	x	x
CN1/C(=C\C(=O)CN2CCN(C(c3ccccc3)c3ccccc3)CC2)C(C)(C)c2ccccc21	x	10µM*	x	x	x	x
O=C(Nc1ccc2c(N3CCCC3)ncnc2c1)c1ccccc1Cl	x	67%	x	x	x	x
O=C(Nc1ccccc1-c1ccccc1)c1cccc(F)c1	x	-13%	x	x	x	x
Cc1cccc(OCc2nnc(SCC(=O)c3cc(C)n(-c4cc(C)on4)c3C)o2)c1	x	7%	x	x	x	x
CCCCOCCCNC(=O)Cn1cnc2c1c(=O)n(C)c(=O)n2C	x	-14%	x	x	x	x
CCCCC(=O)NC(=S)NNC(=O)c1ccc(OC)cc1	3%	u	u	-1%	-13%	23µM*
COc1ccc(-c2cnc(C(N)=O)c(=O)[nH]2)cc1	0%	6.3µM*	i	x	x	i
N/C(=N/OC(=O)c1cccc([N+](=O)[O-])c1)c1cccc([N+](=O)[O-])c1	9%	0%	i	u	0%	u
COc1cccc(OCc2nc3ncc(Br)cc3[nH]2)c1	4%[38.3 µM]	-7%	1µM*	-2%	-7%	5.8µM*
Cc1oc(-c2ccc3c(c2)OCCO3)cc1C(=O)O	2%	21%	15µM*	14%	-6%	u
NC(=S)N/N=C/c1cc([N+](=O)[O-])ccc1OCCOc1ccccc1	11%	0%	i	1%	1%	i
Nc1c(Cl)cccc1C(=O)OCc1nc(N)c2ccccc2n1	x	35%	x	x	x	x
SMILES	PINK1 modulator	ALOX12 inh	KB-V1 cytotox	MCF10A rerep	SW480 rerep	KB-3-1 cytotox
Cc1ccc(C(=O)NC(=S)NNC(=O)c2ccccc2[N+](=O)[O-])cc1	-2%	32µM*	i	9%	3%	i
CC(C)(C)c1ccc(NC(=O)N2CCCN(c3c(Cl)cncc3Cl)CC2)cc1	3%	-4%	i	7.3µM*	u	i
Cc1c(C(=O)NCc2ccc(Cl)c(Cl)c2)sc(=O)n1Cc1cccc(F)c1	0%	-11%	u	x	x	i
COc1cccc(-c2nnc(NC(=O)c3cccc(F)c3)o2)c1	0%	u	u	23µM*	21%	i
Cc1nc2c(c(=O)n1CCC1=CCCCC1)c1nc3ccccc3nc1n2/N=C/c1ccccc1	5%	x	9.2µM*	23µM*	0%	i
Cc1ccccc1-n1nc2c(c1NC(=O)c1ccc(Br)o1)CSC2	3%	x	13µM*	23%	5%	i
CN(Cc1ccccc1)Cc1cc(C[C@@H]2CC[C@H](O)[C@@H](CNC3CCOCC3)O2)no1	x	24%[176 µM]	x	x	x	x
Cc1ccccc1N1CCN(c2ncnc3c2cnn3Cc2ccc(Cl)cc2)CC1	0%	63%	u	3%	17%	18µM*
COc1c(OC(C)=O)ccc(/C=C/c2ccc3cccc(OC)c3n2)c1[N+](=O)[O-]	2%	-3%	u	u	-1%	u
CC(Oc1cc(F)ccc1[N+](=O)[O-])C(=O)Nc1ccc(S(=O)(=O)N2CCCC2)cc1 (centres undefined)	-2%	-16%	u	21µM*	16µM*	i
CCOc1cc(/C=N/N=C(N)N)ccc1OCc1ccc(Cl)cc1	-2%	u	u	18µM*	u	u
COc1ccccc1C(=O)NCC(=O)N1CC=C(c2ccccc2)CC1	1%	13%	16µM*	-2%	-6%	u
CCCCCn1c(=NC(C)=O)c(C#N)cc2c(=O)n3ccccc3nc21	-2%	u	i	u	u	i
O=C(N[C@@H](Cc1ccccc1)C(=O)NCc1cccs1)c1cccs1	x	-17%	x	x	x	x
O=S(Cc1ccc(Br)cc1)Cc1nnc(SCc2c(F)cccc2Cl)n1-c1ccccc1 (centres undefined)	17%	u	2.3µM*	u	10%	u
Cn1c(=O)c2c(nc(NCc3ccc4c(c3)OCO4)n2Cc2c(F)cccc2Cl)n(C)c1=O	x	0%	x	x	x	x
Cc1cc(C)cc(N(CC(=O)NCC2CCCO2)C(=O)CN2C(=O)COc3ccccc32)c1 (centres undefined)	-2%[38.3 µM]	23%	13µM*	-1%	0%	i
